Experimental data reported in PubChem BioAssay (NCATS).
A number with no mark means an inactive call. Calls come from the whole dose curve; as a rule, active = well fitted activation curve with a large enough effect; inconclusive = small, poorly fitted or top-dose-only effect, or effect the other way; inactive = flat fitted curve, though single readings scatter. Inconclusive results are not listed.

Experiment: Cellular Toxicity (caspase-3) NIH 3T3 (AID 666);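 note: 0% = DMSO basal and 100% = 100 µM tamoxifen stimulation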
Conditions: NIH 3T3 caspase-3 activation, apoptosis/toxicity; series mostly up to 92.2 µM; caspase-3 activation: at the top concentration
Outline: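 Caspase-Glo 3/7 luminescence reported caspase activation in 1000 NIH 3T3 cells/well after 16 h compound exposure at 37 C. DMSO set basal and 100 uM tamoxifen set 100% stimulation; concentration-response modeled with the Hill equation for AC50.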

With `Oc1ccc2cc(SSc3ccc4cc(O)ccc4c3)ccc2c1` as the compound, how does the “caspase-3 activation” value read?
The value was -20.4%.

For `Nc1ccc2cc3ccccc3cc2c1`, which “caspase-3 activation” value is on record?
Its value is -4.09%.

Which “caspase-3 activation” value does the source give for `CN(C)c1ccc(C2(c3ccc(N(C)C)cc3)OC(=O)c3cc(N(C)C)ccc32)cc1` here?
The value was -3.12%.

For `CO[C@H]1/C=C/O[C@@]2(C)Oc3c(C)c(O)c4c(O)c(c5c(c4c3C2=O)NC2(CCN(CC(C)C)CC2)N=5)=NC(=O)/C(C)=C\C=C\[C@H](C)[C@H](O)[C@@H](C)[C@@H](O)[C@@H](C)[C@H](OC(C)=O)[C@@H]1C`, which “caspase-3 activation” value is on record?
The value was -7.06%.

Which “caspase-3 activation” value does the source give for `Cc1cc(O)c(C(C)(C)C)cc1Sc1cc(C(C)(C)C)c(O)cc1C` here?
The value was -2.8%.

Which “caspase-3 activation” value does the source give for `C=C(C)c1ccccc1` here?
The value was 4.96%.

With `Cc1ccc(S(=O)(=O)Oc2ccc(N=Nc3ccc(-c4ccc(N=Nc5c(O)ccc6cc(S(=O)(=O)O)cc(S(=O)(=O)O)c56)c(C)c4)cc3C)cc2)cc1` as the compound, how does the “caspase-3 activation” value read?
Its value is -4.87%.

For `O=C1OC2(c3cc(Br)c(O)c(Br)c3Oc3c2cc(Br)c(O)c3Br)c2c(Cl)c(Cl)c(Cl)c(Cl)c21`, which “caspase-3 activation” value is on record?
Its value is -6.13%.

With `ClC1=C(Cl)C(Cl)(Cl)C(Cl)=C1Cl` as the compound, how does the “caspase-3 activation” value read?
Its value is -1.97%.

Which “caspase-3 activation” value does the source give for `C=CC(=O)OCCOCCOC(=O)C=C` here?
The value was -11%.

For `C/C=C1\C(=O)C[C@H]2[C@@H]3CCC4=CC(=O)CC[C@]4(C)[C@H]3CC[C@]12C`, which “caspase-3 activation” value is on record?
Its value is -1.91%.

With `O=C1OC(O)C(C(Cl)Cl)=C1Cl` (stereo unspecified) as the compound, how does the “caspase-3 activation” value read?
The value was -2.33%.

Which “caspase-3 activation” value does the source give for `CC(=O)Nc1ccc(C(=O)CCl)cc1` here?
The value was -19%.

With `O=C=Nc1ccc(Cc2ccc(N=C=O)cc2)cc1` as the compound, how does the “caspase-3 activation” value read?
The value was -1.88%.

Which “caspase-3 activation” value does the source give for `c1ccc2c(c1)ccc1cc3c(ccc4ccccc43)cc12` here?
Its value is -13.8%.

With `CC/C(=C(\c1ccccc1)c1ccc(OCCN(C)C)cc1)c1ccc(O)cc1` as the compound, how does the “caspase-3 activation” value read?
The value was 27.8%.

With `c1ccc2c(c1)-c1cccc3c1c-2cc1ccccc13` as the compound, how does the “caspase-3 activation” value read?
Its value is 0.252%.

With `O=[N+]([O-])c1cc([N+](=O)[O-])c2ccc(S(=O)(=O)O)cc2c1O` as the compound, how does the “caspase-3 activation” value read?
The value was -4.47%.

With `O=Cc1ccc(Cl)c(Cl)c1` as the compound, how does the “caspase-3 activation” value read?
The value was -3.83%.

Experiment: Cellular Toxicity (caspase-3) Renal Proximal Tubule (AID 667);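 note: cells exposed to compound for 16 hours at 37 °C before detection; 0% = DMSO basal and 100% = 10 µM staurosporine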
Conditions: renal proximal tubule cells, primary cells freshly taken from rat, solvent-only wells 0%, staurosporine 100%; series mostly up to 91.7 µM; caspase-3 activation: at the top concentration
Outline: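 Luminescent caspase 3/7 signal from peptide-aminoluciferin cleavage measures apoptosis in freshly isolated rat kidney proximal tubule cells after 16 h compound exposure. Concentration-response data are normalized to DMSO and 10 uM staurosporine, and AC50 values come from Hill equation fits.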

For `Oc1ccc2cc(SSc3ccc4cc(O)ccc4c3)ccc2c1`, which “caspase-3 activation” value is on record?
Its value is -19.6%.

With `Nc1ccc2cc3ccccc3cc2c1` as the compound, how does the “caspase-3 activation” value read?
The value was -2.46%.

For `CN(C)c1ccc(C2(c3ccc(N(C)C)cc3)OC(=O)c3cc(N(C)C)ccc32)cc1`, which “caspase-3 activation” value is on record?
The value was 2.67%.

Which “caspase-3 activation” value does the source give for `Cc1cc(Nc2ccc(O)cc2)ccc1N` here?
Its value is -3.22%.

With `CO[C@H]1/C=C/O[C@@]2(C)Oc3c(C)c(O)c4c(O)c(c5c(c4c3C2=O)NC2(CCN(CC(C)C)CC2)N=5)=NC(=O)/C(C)=C\C=C\[C@H](C)[C@H](O)[C@@H](C)[C@@H](O)[C@@H](C)[C@H](OC(C)=O)[C@@H]1C` as the compound, how does the “caspase-3 activation” value read?
The value was -3.72%.

With `C=C(C)c1ccccc1` as the compound, how does the “caspase-3 activation” value read?
The value was 4.34%.

With `Cc1ccc(S(=O)(=O)Oc2ccc(N=Nc3ccc(-c4ccc(N=Nc5c(O)ccc6cc(S(=O)(=O)O)cc(S(=O)(=O)O)c56)c(C)c4)cc3C)cc2)cc1` as the compound, how does the “caspase-3 activation” value read?
The value was -0.405%.

For `O=C1OC2(c3cc(Br)c(O)c(Br)c3Oc3c2cc(Br)c(O)c3Br)c2c(Cl)c(Cl)c(Cl)c(Cl)c21`, which “caspase-3 activation” value is on record?
The value was -8.34%.

With `c1cc(OCC2CO2)cc(OCC2CO2)c1` (stereo unspecified) as the compound, how does the “caspase-3 activation” value read?
Its value is -0.124%.

Which “caspase-3 activation” value does the source give for `ClC1=C(Cl)C(Cl)(Cl)C(Cl)=C1Cl` here?
The value was 5.29%.

For `C=CC(=O)OCCOCCOC(=O)C=C`, which “caspase-3 activation” value is on record?
The value was -4.53%.

Which “caspase-3 activation” value does the source give for `C/C=C1\C(=O)C[C@H]2[C@@H]3CCC4=CC(=O)CC[C@]4(C)[C@H]3CC[C@]12C` here?
The value was 15.5%.

For `O=C1OC(O)C(C(Cl)Cl)=C1Cl` (stereo unspecified), which “caspase-3 activation” value is on record?
Its value is -12%.

Which “caspase-3 activation” value does the source give for `CNc1ccc(O)cc1` here?
The value was -19.9%.

Which “caspase-3 activation” value does the source give for `CC(=O)Nc1ccc(C(=O)CCl)cc1` here?
The value was -16.8%.

Which “caspase-3 activation” value does the source give for `CCC(C)Nc1ccc(NC(C)CC)cc1` (stereo unspecified) here?
The value was 1.96%.

With `O=C=Nc1ccc(Cc2ccc(N=C=O)cc2)cc1` as the compound, how does the “caspase-3 activation” value read?
Its value is 1.18%.

For `c1ccc2c(c1)ccc1cc3c(ccc4ccccc43)cc12`, which “caspase-3 activation” value is on record?
The value was 3.49%.

Which “caspase-3 activation” value does the source give for `CC/C(=C(\c1ccccc1)c1ccc(OCCN(C)C)cc1)c1ccc(O)cc1` here?
Its value is 4.69%.

Which “caspase-3 activation” value does the source give for `c1ccc2c(c1)-c1cccc3c1c-2cc1ccccc13` here?
Its value is -2.35%.

With `O=[N+]([O-])c1cc([N+](=O)[O-])c2ccc(S(=O)(=O)O)cc2c1O` as the compound, how does the “caspase-3 activation” value read?
Its value is -8.17%.

Which “caspase-3 activation” value does the source give for `O=Cc1ccc(Cl)c(Cl)c1` here?
The value was -9.98%.
